Measurements as given in PubChem BioAssay AID1159580 (chemical genetic matrix, 2015).
About 2,000 (36%) of roughly 5,500 compounds were called active. Roughly 18% stayed inconclusive and do not appear here. Cut-off read from the data, not from the text of the source: active = normalized growth mostly below about 0.91 (no sharp cut-off); inconclusive = no clear call, values can overlap the other calls; inactive = mostly above about 0.92. The list shows a part of the results.

Assay: chemical genetic growth profiling, strain panel (AID 1159580);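 note: tested at 20 µM; growth read once vehicle control cultures reached saturation at 30 °C; 1 = growth at the plate median or of vehicle wells; lower values mean less growth of the strain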
Conditions: S. cerevisiae deletion strains, growth OD
[1] = locus YHR030C, strain SLT2, active compounds read low
[2] = locus YHR079C, strain IRE1, active compounds read low
[3] = locus YJL095W, strain BCK1, active compounds read low
[4] = locus YJR066W, strain TOR1, active compounds read low
[5] = locus YLR113W, strain HOG1, active compounds read low
[6] = locus YNL183C, strain NPR1, active compounds read low
[7] = locus YOR231W, strain MKK1, active compounds read low
[8] = locus YPL256C, strain CLN2, active compounds read low

Measured: normalized growth

Cc1cc2nc3c(=O)[nH]c(=O)nc-3n(C[C@@H](O)[C@@H](O)[C@@H](O)COP(=O)(O)O)c2cc1C
inactive: [1] 1.04 | [2] 1.04 | [3] 1.03 | [4] 0.966 | [5] 1.03 | [6] 0.97 | [7] 1.04 | [8] 1.04

Cc1cc2nc3c(=O)[nH]c(=O)nc-3n(CC(O)C(O)C(O)CO)c2cc1C (configuration not stated)
inactive: locus YAL021C, strain ccr4, active compounds read low 0.995 | locus YAL026C, strain drs2, active compounds read low 0.981 | locus YAL030W, strain snc1, active compounds read low 0.944 | locus YBL061C, strain skt5, active compounds read low 0.988 | locus YBR009C, strain hhf1, active compounds read low 0.954 | locus YBR023C, strain chs3, active compounds read low 1.01 | locus YBR171W, strain sec66, active compounds read low 0.962 | locus YBR231C, strain swc5, active compounds read low 1.01 | locus YBR279W, strain paf1, active compounds read low 1 | locus YCL011C, strain gbp2, active compounds read low 0.987 | locus YCL016C, strain dcc1, active compounds read low 1.05 | locus YCL069W, strain vba3, active compounds read low 0.959 | locus YCR088W, strain abp1, active compounds read low 0.974 | locus YDL005C, strain med2, active compounds read low 0.99 | locus YDL040C, strain nat1, active compounds read low 0.982 | locus YDR001C, strain nth1, active compounds read low 0.982 | locus YDR069C, strain doa4, active compounds read low 0.964 | locus YDR137W, strain rgp1, active compounds read low 1.05 | locus YDR159W, strain sac3, active compounds read low 0.9 | locus YDR195W, strain ref2 1.01 | locus YDR297W, strain sur2, active compounds read low 0.955 | locus YDR334W, strain swr1, active compounds read low 0.932 | locus YDR335W, strain msn5, active compounds read low 1.02 | locus YDR392W, strain spt3, active compounds read low 0.91 | locus YEL037C, strain rad23, active compounds read low 0.974 | locus YEL061C, strain CIN8 (second series), active compounds read low 0.962 | locus YER015W, strain faa2, active compounds read low 0.97 | locus YER016W, strain bim1, active compounds read low 0.994 | locus YER111C, strain swi4, active compounds read low 1 | locus YER155C, strain BEM2 (second series), active compounds read low 0.912 | locus YFR010W, strain ubp6, active compounds read low 0.91 | locus YGL167C, strain pmr1, active compounds read low 0.958 | locus YGL173C, strain kem1, active compounds read low 0.974 | locus YGL227W, strain vid30, active compounds read low 0.98 | locus YGL240W, strain doc1, active compounds read low 0.927 | locus YGL253W, strain hxk2, active compounds read low 1.01 | locus YHR013C, strain ard1, active compounds read low 0.992 | locus YHR027C, strain rpn1, active compounds read low 0.959 | [1] 0.959 | [2] 0.968 | locus YHR142W, strain chs7, active compounds read low 1.01 | locus YJL092W, strain hpr5, active compounds read low 0.98 | locus YJL095W, strain BCK1 (second series), active compounds read low 0.985 | [3] 0.966 | locus YJL115W, strain asf1, active compounds read low 0.969 | locus YJL129C, strain trk1, active compounds read low 0.996 | locus YJL154C, strain vps35, active compounds read low 0.967 | locus YJL164C, strain tpk1, active compounds read low 0.924 | locus YJL166W, strain qcr8, active compounds read low 0.94 | locus YJL187C, strain SWE1, active compounds read low 0.974 | [4] 0.926 | locus YKL160W, strain elf1, active compounds read low 1.03 | locus YKR026C, strain gcn3, active compounds read low 0.982 | locus YKR091W, strain srl3, active compounds read low 0.985 | locus YLL001W, strain dnm1, active compounds read low 0.95 | locus YLL026W, active compounds read low 0.973 | locus YLL041C, strain sdh2, active compounds read low 1 | locus YLR027C, strain aat2, active compounds read low 0.98 | [5] 0.957 | locus YLR221C, strain rsa3, active compounds read low 0.937 | locus YLR258W, strain gsy2, active compounds read low 1 | locus YLR262C, strain YPT6 (second series), active compounds read low 0.988 | locus YLR320W, strain mms22, active compounds read low 0.956 | locus YLR342W, strain FKS1, active compounds read low 0.964 | locus YLR357W, strain rsc2, active compounds read low 0.9 | locus YLR370C, strain arc18, active compounds read low 1.01 | locus YLR384C, strain iki3, active compounds read low 1.01 | locus YML120C, strain ndi1, active compounds read low 0.918 | locus YMR058W, strain fet3, active compounds read low 0.941 | locus YMR125W, strain sto1, active compounds read low 0.985 | locus YMR129W, active compounds read low 1 | locus YMR205C, strain PFK2, active compounds read low 1 | locus YMR231W, strain pep5, active compounds read low 0.968 | locus YNL071W, strain lat1, active compounds read low 0.972 | [6] 0.933 | locus YNL209W, strain ssb2, active compounds read low 1 | locus YNL248C, strain rpa49, active compounds read low 0.997 | locus YNL322C, strain KRE1 (second series), active compounds read low 0.996 | locus YNR049C, strain mso1, active compounds read low 0.994 | locus YOR001W, strain rrp6, active compounds read low 0.908 | locus YOR070C, strain gyp1, active compounds read low 0.984 | locus YOR080W, strain dia2, active compounds read low 0.989 | locus YOR083W, strain WHI5, active compounds read low 0.951 | locus YOR106W, strain vam3, active compounds read low 0.96 | [7] 0.966 | locus YOR265W, strain rbl2, active compounds read low 0.973 | locus YOR270C, strain vph1, active compounds read low 0.965 | locus YOR290C, strain snf2, active compounds read low 1.01 | locus YPL051W, strain arl3, active compounds read low 1.01 | locus YPL078C, strain atp4, active compounds read low 1.02 | locus YPL106C, strain sse1, active compounds read low 0.951 | locus YPL240C, strain hsp82, active compounds read low 0.996 | [8] 0.98
active: locus YEL003W, strain gim4, active compounds read low 0.907
